{"source": "PubChem BioAssay (NCATS)", "note": "Inconclusive results are not listed. A call without a number means that no potency is given here. Activity calls are given as the source filed them. Calls follow the shape of the dose curve; as a rule, active = well fitted curve in the direction sought with a large enough effect; inconclusive = small, poorly fitted or top-dose-only effect, or another doubt; inactive = no such curve, though single readings can be large; an effect the other way counts as inactive or inconclusive."}
{"assay": "Cell Viability - HUV-EC-C (AID 542); also: nearly all actives have a fitted effect of over 35% in size", "conditions": "HUV-EC-C endothelial cell viability, qHTS; series mostly up to 92.2 µM", "in_short": "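Concentration-dependent ATP loss in HUV-EC-C cells is the measure. Exposure lasts 40 hr at 37 °C; luminescence follows CellTiter-Glo addition, and Hill fits give AC50.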"}
{"smiles": "CC(C#N)CCC#N", "note": "(stereo unspecified)", "Potency": "inactive"}
{"smiles": "Nc1cc(Cl)ccc1Cl", "Potency": "inactive"}
{"smiles": "Nc1cccc(Cl)c1", "Potency": "inactive"}
{"smiles": "ClCc1ccccc1", "Potency": "inactive"}
{"smiles": "CCC/C=N/O", "Potency": "inactive"}
{"smiles": "COc1c(C(C)(C)C)cc([N+](=O)[O-])c(C)c1[N+](=O)[O-]", "Potency": "inactive"}
{"smiles": "O=S(=O)(Cl)c1ccccc1", "Potency": "inactive"}
{"smiles": "C=CCOCC1CO1", "note": "(stereo unspecified)", "Potency": "inactive"}
{"smiles": "c1ccoc1", "Potency": "inactive"}
{"smiles": "Clc1ccccc1", "Potency": "inactive"}
{"smiles": "ClC(Cl)(Cl)C(Cl)(Cl)Cl", "Potency": "inactive"}
{"smiles": "CCOC(=O)C1OC1(C)c1ccccc1", "note": "(stereo unspecified)", "Potency": "inactive"}
{"smiles": "C/C=C/CC#N", "Potency": "inactive"}
{"smiles": "ClC(Cl)C(Cl)Cl", "Potency": "inactive"}
{"smiles": "C=CCCl", "Potency": "inactive"}
{"smiles": "Oc1c(Cl)cccc1Cl", "Potency": "inactive"}
{"smiles": "Brc1cccc(-c2ccccc2)c1", "Potency": "inactive"}
{"smiles": "C=CCO", "Potency": "inactive"}
{"smiles": "OCCCCO", "Potency": "inactive"}
{"smiles": "Nn1cnnc1", "Potency": "inactive"}
{"smiles": "BrCCc1ccccc1", "Potency": "inactive"}
{"smiles": "Cc1ccccc1[N+](=O)[O-]", "Potency": "inactive"}
{"smiles": "CCCCOC(=O)c1ccccc1N", "Potency": "inactive"}
{"smiles": "Clc1cc(Cl)c(Cl)c(Cl)c1", "Potency": "inactive"}
{"smiles": "Cc1ccc(N)c(C)c1", "Potency": "inactive"}
{"smiles": "C1CC2OC2CC1C1CO1", "note": "(stereo unspecified)", "Potency": "inactive"}
{"smiles": "CN(C)C(=O)Cl", "Potency": "inactive"}
{"smiles": "CC(=O)NNc1ccccc1", "Potency": "inactive"}
{"smiles": "Cc1ccc(N=C=O)cc1N=C=O", "Potency": "inactive"}
{"smiles": "O=C(Cl)OCc1ccccc1", "Potency": "inactive"}
{"smiles": "C=CC(=O)OC", "Potency": "inactive"}
{"smiles": "CCN(CC)N=O", "Potency": "inactive"}
{"smiles": "OCC(Cl)CCl", "note": "(stereo unspecified)", "Potency": "inactive"}
{"smiles": "CC(C)CON=O", "Potency": "inactive"}
{"smiles": "CC[N+](=O)[O-]", "Potency": "inactive"}
{"smiles": "CC(C)(Cl)[N+](=O)[O-]", "Potency": "inactive"}
{"smiles": "C[N+](=O)[O-]", "Potency": "inactive"}
{"smiles": "CC(C)OC(=O)Cc1ccccc1", "Potency": "inactive"}
{"smiles": "ClCC(Br)CBr", "note": "(stereo unspecified)", "Potency": "inactive"}
{"assay": "Cell Viability - H-4-II-E (AID 543); also: nearly all actives have a fitted effect of over 35% in size", "conditions": "H-4-II-E rat hepatoma viability; series mostly up to 92.2 µM", "in_short": "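AC50 from Hill-modelled qHTS concentration-response curves. H-4-II-E rat hepatoma cells in complete medium, 40 hr exposure at 37 °C, viability by CellTiter-Glo ATP luminescence.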"}
{"smiles": "CC(C#N)CCC#N", "note": "(stereo unspecified)", "Potency": "inactive"}
{"smiles": "Nc1cc(Cl)ccc1Cl", "Potency": "inactive"}
{"smiles": "Nc1cccc(Cl)c1", "Potency": "inactive"}
{"smiles": "ClCc1ccccc1", "Potency": "inactive"}
{"smiles": "CCC/C=N/O", "Potency": "inactive"}
{"smiles": "COc1c(C(C)(C)C)cc([N+](=O)[O-])c(C)c1[N+](=O)[O-]", "Potency": "inactive"}
{"smiles": "O=S(=O)(Cl)c1ccccc1", "Potency": "inactive"}
{"smiles": "C=CCOCC1CO1", "note": "(stereo unspecified)", "Potency": "inactive"}
{"smiles": "c1ccoc1", "Potency": "inactive"}
{"smiles": "Clc1ccccc1", "Potency": "inactive"}
{"smiles": "ClC(Cl)(Cl)C(Cl)(Cl)Cl", "Potency": "inactive"}
{"smiles": "CCOC(=O)C1OC1(C)c1ccccc1", "note": "(stereo unspecified)", "Potency": "inactive"}
{"smiles": "C/C=C/CC#N", "Potency": "inactive"}
{"smiles": "ClC(Cl)C(Cl)Cl", "Potency": "inactive"}
{"smiles": "C=CCCl", "Potency": "inactive"}
{"smiles": "Oc1c(Cl)cccc1Cl", "Potency": "inactive"}
{"smiles": "Brc1cccc(-c2ccccc2)c1", "Potency": "inactive"}
{"smiles": "C=CCO", "Potency": "inactive"}
{"smiles": "OCCCCO", "Potency": "inactive"}
{"smiles": "Nn1cnnc1", "Potency": "inactive"}
{"smiles": "BrCCc1ccccc1", "Potency": "inactive"}
{"smiles": "Cc1ccccc1[N+](=O)[O-]", "Potency": "inactive"}
{"smiles": "CCCCOC(=O)c1ccccc1N", "Potency": "inactive"}
{"smiles": "Clc1cc(Cl)c(Cl)c(Cl)c1", "Potency": "inactive"}
{"smiles": "Cc1ccc(N)c(C)c1", "Potency": "inactive"}
{"smiles": "C1CC2OC2CC1C1CO1", "note": "(stereo unspecified)", "Potency": "inactive"}
{"smiles": "CN(C)C(=O)Cl", "Potency": "inactive"}
{"smiles": "CC(=O)NNc1ccccc1", "Potency": "inactive"}
{"smiles": "Cc1ccc(N=C=O)cc1N=C=O", "Potency": "inactive"}
{"smiles": "O=C(Cl)OCc1ccccc1", "Potency": "inactive"}
{"smiles": "C=CC(=O)OC", "Potency": "inactive"}
{"smiles": "CCN(CC)N=O", "Potency": "inactive"}
{"smiles": "OCC(Cl)CCl", "note": "(stereo unspecified)", "Potency": "inactive"}
{"smiles": "CC(C)CON=O", "Potency": "inactive"}
{"smiles": "CC[N+](=O)[O-]", "Potency": "inactive"}
{"smiles": "CC(C)(Cl)[N+](=O)[O-]", "Potency": "inactive"}
{"smiles": "C[N+](=O)[O-]", "Potency": "inactive"}
{"smiles": "CC(C)OC(=O)Cc1ccccc1", "Potency": "inactive"}
{"smiles": "ClCC(Br)CBr", "note": "(stereo unspecified)", "Potency": "inactive"}
{"assay": "Cell Viability - SH-SY5Y (AID 544); also: nearly all actives have a fitted effect of over 55% in size", "conditions": "SH-SY5Y neuroblastoma cell viability; viability change, negative = cytotoxic: at 92.2 µM (top of the series)", "in_short": "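Quantitative HTS in SH-SY5Y neuroblastoma cells, 40 hr treatment at 37 °C, ATP content by luciferase luminescence; AC50 from Hill fits.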"}
{"smiles": "CC(C#N)CCC#N", "note": "(stereo unspecified)", "Potency": "inactive"}
{"smiles": "Nc1cc(Cl)ccc1Cl", "Potency": "inactive"}
{"smiles": "Nc1cccc(Cl)c1", "Potency": "inactive"}
{"smiles": "ClCc1ccccc1", "Potency": "inactive"}
{"smiles": "CCC/C=N/O", "Potency": "inactive"}
{"smiles": "COc1c(C(C)(C)C)cc([N+](=O)[O-])c(C)c1[N+](=O)[O-]", "Potency": "inactive"}
{"smiles": "O=S(=O)(Cl)c1ccccc1", "viability change, negative = cytotoxic": "-100% (active)"}
{"smiles": "C=CCOCC1CO1", "note": "(stereo unspecified)", "Potency": "inactive"}
{"smiles": "c1ccoc1", "Potency": "inactive"}
{"smiles": "Clc1ccccc1", "Potency": "inactive"}
{"smiles": "ClC(Cl)(Cl)C(Cl)(Cl)Cl", "Potency": "inactive"}
{"smiles": "CCOC(=O)C1OC1(C)c1ccccc1", "note": "(stereo unspecified)", "Potency": "inactive"}
{"smiles": "C/C=C/CC#N", "Potency": "inactive"}
{"smiles": "ClC(Cl)C(Cl)Cl", "Potency": "inactive"}
{"smiles": "C=CCCl", "Potency": "inactive"}
{"smiles": "Oc1c(Cl)cccc1Cl", "Potency": "inactive"}
{"smiles": "Brc1cccc(-c2ccccc2)c1", "Potency": "inactive"}
{"smiles": "C=CCO", "Potency": "inactive"}
{"smiles": "OCCCCO", "Potency": "inactive"}
{"smiles": "Nn1cnnc1", "Potency": "inactive"}
{"smiles": "BrCCc1ccccc1", "Potency": "inactive"}
{"smiles": "Cc1ccccc1[N+](=O)[O-]", "Potency": "inactive"}
{"smiles": "CCCCOC(=O)c1ccccc1N", "Potency": "inactive"}
{"smiles": "Clc1cc(Cl)c(Cl)c(Cl)c1", "Potency": "inactive"}
{"smiles": "Cc1ccc(N)c(C)c1", "Potency": "inactive"}
{"smiles": "C1CC2OC2CC1C1CO1", "note": "(stereo unspecified)", "Potency": "inactive"}
{"smiles": "CN(C)C(=O)Cl", "Potency": "inactive"}
{"smiles": "CC(=O)NNc1ccccc1", "Potency": "inactive"}
{"smiles": "Cc1ccc(N=C=O)cc1N=C=O", "Potency": "inactive"}
{"smiles": "O=C(Cl)OCc1ccccc1", "Potency": "inactive"}
{"smiles": "C=CC(=O)OC", "Potency": "inactive"}
{"smiles": "CCN(CC)N=O", "Potency": "inactive"}
{"smiles": "OCC(Cl)CCl", "note": "(stereo unspecified)", "Potency": "inactive"}
{"smiles": "CC(C)CON=O", "Potency": "inactive"}
{"smiles": "CC[N+](=O)[O-]", "Potency": "inactive"}
{"smiles": "CC(C)(Cl)[N+](=O)[O-]", "Potency": "inactive"}
{"smiles": "C[N+](=O)[O-]", "Potency": "inactive"}
{"smiles": "CC(C)OC(=O)Cc1ccccc1", "Potency": "inactive"}
{"smiles": "ClCC(Br)CBr", "note": "(stereo unspecified)", "Potency": "inactive"}
{"assay": "Cell Viability - Renal Proximal Tubule (AID 545); also: nearly all actives have a fitted effect of over 40% in size", "conditions": "renal proximal tubule cells viability; series mostly up to 91.7 µM", "in_short": "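In this qHTS format, normal rat kidney-derived proximal tubule cells in complete culture medium receive compound titrations, then sit 40 hours at 37 °C before luciferase-based ATP quantitation; potency is reported as AC50 from concentration-response curves.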"}
{"smiles": "CC(C#N)CCC#N", "note": "(stereo unspecified)", "outcome": "inactive"}
{"smiles": "Nc1cc(Cl)ccc1Cl", "outcome": "inactive"}
{"smiles": "Nc1cccc(Cl)c1", "outcome": "inactive"}
{"smiles": "ClCc1ccccc1", "outcome": "inactive"}
{"smiles": "CCC/C=N/O", "outcome": "inactive"}
{"smiles": "COc1c(C(C)(C)C)cc([N+](=O)[O-])c(C)c1[N+](=O)[O-]", "outcome": "inactive"}
{"smiles": "O=S(=O)(Cl)c1ccccc1", "outcome": "inactive"}
{"smiles": "C=CCOCC1CO1", "note": "(stereo unspecified)", "outcome": "inactive"}
{"smiles": "c1ccoc1", "outcome": "inactive"}
{"smiles": "Clc1ccccc1", "outcome": "inactive"}
{"smiles": "ClC(Cl)(Cl)C(Cl)(Cl)Cl", "outcome": "inactive"}
{"smiles": "CCOC(=O)C1OC1(C)c1ccccc1", "note": "(stereo unspecified)", "outcome": "inactive"}
{"smiles": "C/C=C/CC#N", "outcome": "inactive"}
{"smiles": "ClC(Cl)C(Cl)Cl", "outcome": "inactive"}
{"smiles": "C=CCCl", "outcome": "inactive"}
{"smiles": "Oc1c(Cl)cccc1Cl", "outcome": "inactive"}
{"smiles": "Brc1cccc(-c2ccccc2)c1", "outcome": "inactive"}
{"smiles": "C=CCO", "outcome": "inactive"}
{"smiles": "OCCCCO", "outcome": "inactive"}
{"smiles": "Nn1cnnc1", "outcome": "inactive"}
{"smiles": "BrCCc1ccccc1", "outcome": "inactive"}
{"smiles": "Cc1ccccc1[N+](=O)[O-]", "outcome": "inactive"}
{"smiles": "CCCCOC(=O)c1ccccc1N", "outcome": "inactive"}
{"smiles": "Clc1cc(Cl)c(Cl)c(Cl)c1", "outcome": "inactive"}
{"smiles": "Cc1ccc(N)c(C)c1", "outcome": "inactive"}
{"smiles": "C1CC2OC2CC1C1CO1", "note": "(stereo unspecified)", "outcome": "inactive"}
{"smiles": "CN(C)C(=O)Cl", "outcome": "inactive"}
{"smiles": "CC(=O)NNc1ccccc1", "outcome": "inactive"}
{"smiles": "Cc1ccc(N=C=O)cc1N=C=O", "outcome": "inactive"}
{"smiles": "O=C(Cl)OCc1ccccc1", "outcome": "inactive"}
{"smiles": "C=CC(=O)OC", "outcome": "inactive"}
{"smiles": "CCN(CC)N=O", "outcome": "inactive"}
{"smiles": "OCC(Cl)CCl", "note": "(stereo unspecified)", "outcome": "inactive"}
{"smiles": "CC(C)CON=O", "outcome": "inactive"}
{"smiles": "CC[N+](=O)[O-]", "outcome": "inactive"}
{"smiles": "CC(C)(Cl)[N+](=O)[O-]", "outcome": "inactive"}
{"smiles": "C[N+](=O)[O-]", "outcome": "inactive"}
{"smiles": "CC(C)OC(=O)Cc1ccccc1", "outcome": "inactive"}
{"smiles": "ClCC(Br)CBr", "note": "(stereo unspecified)", "outcome": "inactive"}
